“And” between values parts separate entries of the source, which are not always exact repeats. Equal entries are not always repeated. In all, about 4,400 compounds went through this assay and about 390 (8.9%) showed an effect of 50% or more. What follows is part of a selection rich in strong results, with near analogues and random picks from the rest.
System: Trypanosoma brucei
Test: DNDI: Inhibition of Human African Trypanosomiasis, SBRI 427, in vitro at 2 ug.mL-1
Type: functional

Structure (SMILES) | % inhibition
CN(/C(=N\O)c1ccnc(Oc2ccc(F)c(Cl)c2)c1)C1CCCCC1 | 94%
O/N=C(/c1ccnc(Oc2cccc(F)c2)c1)N1CCC=N1 | 4%
CC(C)COc1ncccc1/C(=N/O)N(C)Cc1cccnc1 | -1%
Cn1nc(C(C)(C)C)cc1NCc1coc(-c2ccc(C(F)(F)F)cc2)n1 | -8%
Cc1ccc(/C(=N/O)N2CCN(c3ccc(F)cc3)CC2)c(OCc2ccccc2F)n1 | 7%
Cc1ccc(-c2nc(CN3CCN(C/C=C/c4ccccc4)CC3)co2)cc1 | 8%
CC1CC(C)CN(/C(=N\O)c2ccnc(Oc3ccc(Cl)cc3)c2)C1 (configuration not stated) | 67%
CCOc1ccc(-c2nc(Cn3nc(N)cc3-c3ccccc3)co2)cc1 | -17%
COc1ccc(-c2nc(CNC(C)c3ccccc3)co2)cc1 (configuration not stated) | 3%
COc1ccc(Oc2ncccc2/C(=N/O)N2CCCCC2)cc1 | 7%
Cc1ccccc1CN/C(=N\O)c1cccnc1Oc1c(F)cccc1F | 95%
Fc1ccccc1-c1nc(CNc2ccccc2)co1 | 13%
Cc1ccc(-c2nc(CNC(C)C(C)C)co2)cc1 (configuration not stated) | 41% and 29%
COc1ccc(Oc2ncccc2/C(=N/O)N2C(C)CCC2C)cc1 (configuration not stated) | -10%
CCOc1ccccc1CN/C(=N\O)c1ccc(Oc2ccc(C)cc2OC)nc1 | 25%
CCCCCC(C)NCc1coc(-c2ccccc2OCC)n1 (configuration not stated) | 99%
O/N=C(\NC1CCCC1)c1cccnc1Oc1c(F)cccc1F | 100%
COCC(C)N/C(=N\O)c1ccc(C)nc1Oc1ccc(SC)c(C)c1 (configuration not stated) | -10%
CCOc1ccccc1-c1nc(CN2CCCCCC2)co1 | 7%
COc1cc(C)ccc1Oc1nc(C)ccc1/C(=N/O)N1C(C)C=CC1C (configuration not stated) | -2%
CCC(C)(C)N/C(=N\O)c1ccc(C)nc1Oc1ccc(F)c(Cl)c1 | -27%
O/N=C(\Nc1ccccc1)c1ccc(Oc2cccc3c2CCCC3)nc1 | 22%

Structure (SMILES) | % inhibition
CCCN(Cc1coc(-c2cc(OC)c(OC)c(OC)c2)n1)c1ccccc1 | 1%
CC(NCc1coc(-c2ccccc2Cl)n1)c1ccccc1 (configuration not stated) | 9%
CC(C)c1ccc(Oc2ncccc2/C(N)=N/O)cc1 | 16%
Cc1ccc(/C(=N/O)N2CCSCC2)c(OCc2cccc(F)c2)n1 | -17%
O/N=C(\NC1CCc2ccccc21)c1cccnc1Oc1ccc2ccccc2c1 (configuration not stated) | 97%
O/N=C(\NCc1cc(F)ccc1F)c1ccc(Oc2cccc3cccnc23)nc1 | 4%
Fc1ccc(-c2nc(CNCCN3CCCC3)co2)cc1 | 1%
COCCN(CCOC)Cc1coc(-c2ccc(Cl)cc2Cl)n1 | 6%
CCN(CCNCc1coc(-c2ccccc2Br)n1)c1cccc(C)c1 | -30%
COc1ccc(-c2nc(CN3CCCCCC3)co2)cc1 | 18%
CN(CC#N)Cc1coc(-c2cccs2)n1 | -11%
COc1ccccc1CN/C(=N\O)c1ccc(C)nc1OC1CCC1 | 6%
Cc1ccc(/C(=N/O)NC(C)C)c(Oc2cccc(C(C)C)c2)n1 | 7%
Cc1ccc(Oc2nc(C)ccc2/C(=N/O)NCc2ccco2)cc1 | 37%
CCC(CC)N/C(=N\O)c1ccc(C)nc1Oc1cccc(F)c1 | 88%
CN(Cc1coc(-c2ccc(O)cc2)n1)C(c1ccccc1)c1ccccc1 | -30%
CCOc1ccccc1-c1nc(CNC2CCCCCCCCCCC2)co1 | 99%
O/N=C(/c1cccnc1Oc1cccc(C(F)(F)F)c1)N1CCN(C2CCCC2)CC1 | 85%
CCCCN(CCCC)CCCNCc1coc(-c2ccc(F)cc2)n1 | 1%
COc1ccc(-c2nc(Cn3nc(N)cc3C)co2)cc1 | 25%
Fc1ccc(-c2nc(CNCC(c3ccccc3)c3ccccc3)co2)cc1 | -33%
COc1ccc(-c2nc(CN(Cc3ccccn3)Cc3ccccn3)co2)cc1 | 46%

Structure (SMILES) | % inhibition
CCOc1ccc(-c2nc(CNC(C)C3CCCCC3)co2)cc1 (configuration not stated) | 87%
Cc1ccc(/C(=N/O)NC2CCc3ccccc32)c(Oc2cccc(F)c2)n1 (configuration not stated) | 23%
Cc1cc(C)cc(CN/C(=N\O)c2ccc(Oc3cccc(C)c3)nc2)c1 | 19%
Cc1cccc(-c2nc(CN(Cc3ccccn3)Cc3ccccn3)co2)c1 | 63%
COc1ccc(CN/C(=N\O)c2cccnc2Oc2ccccc2SC)cc1 | 16%
COC(=O)C1CCN(/C(=N\O)c2cccnc2OCC(F)(F)F)CC1 | 12%
N/C(=N\O)c1ccc(Oc2ccc(Cl)cc2)nc1 | 15%
Cc1ccc(Oc2ccc(/C(=N/O)NCC3CC3)cn2)c(C)c1 | 98%
Clc1ccc(-c2nc(CN(Cc3ccccn3)Cc3ccccn3)co2)c(Cl)c1 | 58%
COc1ccccc1Oc1ncccc1/C(=N/O)N1C(C)CCCC1C (configuration not stated) | 9%
CC(CCc1ccccc1)NCc1coc(-c2ccc(F)cc2)n1 (configuration not stated) | 17%
N/C(=N\O)c1ccc(Oc2ccc3ccccc3c2)nc1 | 12%
CC(C)COc1ncccc1/C(=N/O)NC1CCC1 | 97%
Cc1ccc(Oc2nc(C)ccc2/C(=N/O)NCc2ccccc2C)c(C)c1 | 43%
COc1ccc(CN/C(=N\O)c2cccnc2OCc2ccccc2)cc1 | 10%
COc1ccc(-c2nc(CN3CCCCC3C)co2)cc1 (configuration not stated) | 12%
Oc1ccc(-c2nc(CNCc3ccccc3C(F)(F)F)co2)cc1 | 18%
COCCN(CCOC)Cc1coc(-c2cccc(C)c2)n1 | 13%
O/N=C(\NCc1cccs1)c1ccc(Oc2cccc3c2CCCC3)nc1 | 4%
CCOc1ccccc1-c1nc(Cn2ccnc2CC)co1 | -1%
Cc1ccc(/C(=N/O)NCC2CC2)c(Oc2cc(Cl)ccc2Cl)n1 | -4%
CCOc1ccc(Oc2ccc(/C(N)=N/O)cn2)cc1 | 10%

Structure (SMILES) | % inhibition
N/C(=N/O)c1cccnc1Oc1ccc2ccccc2c1 | -3%
CSc1ccc(Oc2ccc(/C(=N/O)NC3CC(C)CC(C)(C)C3)cn2)cc1 (configuration not stated) | -8%
CC(C)(C)CN/C(=N\O)c1cccnc1Oc1c(F)cccc1F | 100%
CCc1ccc(Oc2ccc(/C(N)=N/O)cn2)cc1 | 20%
Cc1ccc(C)c(N2CCN(Cc3coc(-c4ccc(F)cc4)n3)CC2)c1 | -12%
COCC(C)N/C(=N\O)c1cccnc1OCc1ccccc1F (configuration not stated) | -13%
CCOc1cccc(-c2nc(CN(C)C3CCN(Cc4ccccc4)C3)co2)c1 (configuration not stated) | -2%
Cc1ccc(/C(=N/O)N2CCCCC2)c(Oc2cccc(F)c2)n1 | 16%
CCOc1ccccc1-c1nc(CN2CC[C@@H]3CCCC[C@@H]3C2)co1 | 16%
O/N=C(\NCc1ccncc1)c1cccnc1Oc1ccc(F)cc1 | 2%
Cc1cc(C)cc(CN/C(=N\O)c2ccc(Oc3cc(C)cc(C(C)C)c3)nc2)c1 | 19%
O/N=C(\NC1CCCCC1)c1cccnc1Oc1c(F)cccc1F | 99%
CCN(Cc1coc(-c2ccccc2F)n1)c1ccc(C)cc1 | -32%
Cc1ccc(CNCc2coc(-c3ccc(C(C)(C)C)cc3)n2)o1 | 0%
CC(C)COc1ncccc1/C(=N/O)N(C)Cc1ccco1 | 11%
Cc1cc(Oc2ccc(/C(=N/O)NCc3ccccc3)cn2)cc(C(C)C)c1 | 14%
CC(C)(C)c1ccc(CNCc2coc(-c3ccc(O)cc3)n2)cc1 | 36%
CC(C)COc1ncccc1/C(=N/O)NC1CCc2ccccc21 (configuration not stated) | -11%
CC(C)COc1ncccc1/C(=N/O)NCc1ccccc1 | 37%
CCC(CC)N/C(=N\O)c1ccc(C)nc1Oc1cc(Cl)ccc1Cl | 100%
CC(C)c1cccc(Oc2ccc(/C(=N/O)N(C)Cc3cccnc3)cn2)c1 | 99%
COc1cccc(N2CCN(Cc3coc(-c4ccc(Cl)cc4Cl)n3)CC2)c1 | 10%

Structure (SMILES) | % inhibition
FC(F)(F)c1ccc(-c2nc(CN3CCC4(CC3)OCCO4)co2)cc1 | -8%
COc1ccccc1CN/C(=N\O)c1cccnc1Oc1cccc(C)c1C | 7%
Cc1cc(C)cc(Oc2ccc(/C(=N/O)N(C)C3CCCCC3)cn2)c1 | -8%
CSc1ccc(Oc2cc(/C(=N/O)NCc3c(F)cccc3F)ccn2)cc1 | 19%
CSc1ccc(Oc2ccc(/C(=N/O)NCc3ccccc3C)cn2)cc1 | -7%
Cc1ccc(/C(=N/O)NC2CCCCC2)c(Oc2cccc(C(C)C)c2)n1 | 22%
Fc1ccccc1-c1nc(CNCc2cccc3ccccc23)co1 | 24%
CC(C)(C)CN/C(=N\O)c1ccc(Oc2ccc3oc4ccccc4c3c2)nc1 | 8%
O/N=C(/c1ccnc(Oc2ccc(F)c(F)c2)c1)N1CCCCCC1 | 12%
Cc1ccc(/C(=N/O)N(C)c2ccccc2)c(Oc2cccc(F)c2)n1 | 86%
Fc1ccc(-c2nc(CN3CCN(c4cccc(Cl)c4)CC3)co2)cc1 | -16%
Cc1ccc(/C(=N/O)NCc2ccc(C)o2)c(OCc2ccccc2F)n1 | 18%
COc1cccc(-c2nc(CNCc3ccccc3C(F)(F)F)co2)c1 | 20%
O/N=C(\NCc1c(F)cccc1F)c1cccnc1Oc1ccc(F)cc1 | 94%
CCC(CC)N/C(=N\O)c1ccc(C)nc1Oc1ccc(C)cc1OC | 100%
COc1ccc(-c2nc(CN3CCC(N4CCCC4)CC3)co2)cc1 | -12%
CCN(CC)Cc1coc(-c2ccc(C)cc2)n1 | 1%
Cc1ccc(/C(=N/O)N2CCN(c3ccccc3)CC2)c(Oc2ccc(F)cc2)n1 | 20%
C=CCc1ccc(Oc2nc(C)ccc2/C(=N/O)NCc2ccco2)c(OC)c1 | 63%

— ChEMBL document CHEMBL1857833, “Screening and optimization of specific chemical series against human African Trypanosomiasis (HAT)”
